According to the supplement of paper PMC10849652:
The full data set covers some 8,800 targets. This sample favours those with a hit. About 0.5% of all pairs of compound and target were hits. A number with no mark means an inactive call.

Legend:
Test in all cases: log2 fold change, soluble protein after heating vs DMSO (PISA); higher = thermal stabilisation; K562 lysate, 10 uM; active = over 0.2 and 3.5 SD of the protein, either way, in both replicates (recomputed)
alvocidib = compound: CN1CC[C@H](c2c(O)cc(O)c3c(=O)cc(-c4ccccc4Cl)oc23)[C@H](O)C1 [alvocidib]
Summary of the method: (§1)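 Log-two fold change in thermal stability relative to solvent controls is reported from duplicates. For each sample, crude K562 extract from dounce-homogenised pellets in PBS pH 7.4 with 1 mM MgCl2, at 1 mg/mL protein, was treated with 10 μM compound for 30 min. Aliquots heated for 3 min across 48°C-58°C were pooled, brought to 0.5% NP-40 at 4°C and cleared at 21,000xg for 90 min. The supernatant was quantified by TMTpro 16plex LC-MS/MS with channel sums equalised.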

Tubastatin A = compound: CN1CCc2c(c3ccccc3n2Cc2ccc(C(=O)NO)cc2)C1 [Tubastatin A]
Summary of the method: as §1

[1] = compound: CNC(=O)C1=CC=CC=C1NC2=NC(=NC=C2Cl)NC3=C(C=C(C=C3)N4CCOCC4)OC
Summary of the method: as §1

defactinib = compound: CNC(=O)c1ccc(Nc2ncc(C(F)(F)F)c(NCc3nccnc3N(C)S(C)(=O)=O)n2)cc1 [defactinib]
Summary of the method: as §1

[2] = compound: CNc1nc(-c2ccc3c(N)n[nH]c3c2)cc(N2C[C@@H](C(=O)NC3CCCCC3)CC[C@H]2C)n1
Summary of the method: as §1

encorafenib = compound: COC(=O)N[C@@H](C)CNc1nccc(-c2cn(C(C)C)nc2-c2cc(Cl)cc(NS(C)(=O)=O)c2F)n1 [encorafenib]
Summary of the method: as §1

[3] = compound: COC(=O)[C@H](CCSC)NC(=O)C1=C(C=C(C=C1)NC[C@H](CS)N)C2=CC=CC=C2
Summary of the method: as §1

alisertib = compound: COc1cc(Nc2ncc3c(n2)-c2ccc(Cl)cc2C(c2c(F)cccc2OC)=NC3)ccc1C(=O)O [alisertib]
Summary of the method: as §1

[4] = compound: COc1cc2nc(-c3cc(F)ccc3O)nc(N[C@@H]3CNC[C@H]3C(C)(C)O)c2cc1OC
Summary of the method: as §1

gefitinib = compound: COc1cc2ncnc(Nc3ccc(F)c(Cl)c3)c2cc1OCCCN1CCOCC1 [gefitinib]
Summary of the method: as §1

lapatinib = compound: CS(=O)(=O)CCNCc1ccc(-c2ccc3ncnc(Nc4ccc(OCc5cccc(F)c5)c(Cl)c4)c3c2)o1 [lapatinib]
Summary of the method: as §1

pictilisib = compound: CS(=O)(=O)N1CCN(Cc2cc3nc(-c4cccc5[nH]ncc45)nc(N4CCOCC4)c3s2)CC1 [pictilisib]
Summary of the method: as §1

crizotinib = compound: C[C@@H](Oc1cc(-c2cnn(C3CCNCC3)c2)cnc1N)c1c(Cl)ccc(F)c1Cl [crizotinib]
Summary of the method: as §1

[5] = compound: C[C@H](C1=CC=C(C=C1)C(=O)NC2=C3C=CNC3=NC=C2)N
Summary of the method: as §1

duvelisib = compound: C[C@H](Nc1ncnc2nc[nH]c12)c1cc2cccc(Cl)c2c(=O)n1-c1ccccc1 [duvelisib]
Summary of the method: as §1

gandotinib = compound: Cc1cc(Nc2cc(CN3CCOCC3)c3nc(C)c(Cc4ccc(Cl)cc4F)n3n2)n[nH]1 [gandotinib]
Summary of the method: as §1

tozasertib = compound: Cc1cc(Nc2cc(N3CCN(C)CC3)nc(Sc3ccc(NC(=O)C4CC4)cc3)n2)n[nH]1 [tozasertib]
Summary of the method: as §1

doramapimod = compound: Cc1ccc(-n2nc(C(C)(C)C)cc2NC(=O)Nc2ccc(OCCN3CCOCC3)c3ccccc23)cc1 [doramapimod]
Summary of the method: as §1

bafetinib = compound: Cc1ccc(NC(=O)c2ccc(CN3CC[C@H](N(C)C)C3)c(C(F)(F)F)c2)cc1Nc1nccc(-c2cncnc2)n1 [bafetinib]
Summary of the method: as §1

[6] = compound: Cc1cccc(CC(=O)N2CCc3c2ccc(-c2cn(C)c4ncnc(N)c24)c3F)n1
Summary of the method: as §1

Chain of UniProt Q9UPW6 (Q9UPW6 whole entry, looked up): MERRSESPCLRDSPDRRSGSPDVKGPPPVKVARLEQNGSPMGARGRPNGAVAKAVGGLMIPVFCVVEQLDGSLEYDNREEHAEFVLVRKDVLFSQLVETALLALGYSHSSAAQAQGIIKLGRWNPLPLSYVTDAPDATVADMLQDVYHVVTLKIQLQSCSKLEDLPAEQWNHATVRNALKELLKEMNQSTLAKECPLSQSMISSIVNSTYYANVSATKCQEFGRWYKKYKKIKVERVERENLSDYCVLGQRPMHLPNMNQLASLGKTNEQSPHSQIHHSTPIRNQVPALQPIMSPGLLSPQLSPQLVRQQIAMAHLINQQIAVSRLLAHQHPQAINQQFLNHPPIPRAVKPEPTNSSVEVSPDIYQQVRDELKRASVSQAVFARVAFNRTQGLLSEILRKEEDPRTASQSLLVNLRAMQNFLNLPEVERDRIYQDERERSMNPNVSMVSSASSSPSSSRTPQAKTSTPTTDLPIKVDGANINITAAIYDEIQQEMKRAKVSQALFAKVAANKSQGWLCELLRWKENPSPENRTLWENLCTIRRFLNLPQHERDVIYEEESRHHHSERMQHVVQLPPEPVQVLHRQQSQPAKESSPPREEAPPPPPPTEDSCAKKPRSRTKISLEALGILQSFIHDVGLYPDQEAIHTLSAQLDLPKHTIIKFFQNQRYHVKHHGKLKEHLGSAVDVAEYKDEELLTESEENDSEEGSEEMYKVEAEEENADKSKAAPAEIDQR
Chain of UniProt Q99496 (Q99496 whole entry, looked up): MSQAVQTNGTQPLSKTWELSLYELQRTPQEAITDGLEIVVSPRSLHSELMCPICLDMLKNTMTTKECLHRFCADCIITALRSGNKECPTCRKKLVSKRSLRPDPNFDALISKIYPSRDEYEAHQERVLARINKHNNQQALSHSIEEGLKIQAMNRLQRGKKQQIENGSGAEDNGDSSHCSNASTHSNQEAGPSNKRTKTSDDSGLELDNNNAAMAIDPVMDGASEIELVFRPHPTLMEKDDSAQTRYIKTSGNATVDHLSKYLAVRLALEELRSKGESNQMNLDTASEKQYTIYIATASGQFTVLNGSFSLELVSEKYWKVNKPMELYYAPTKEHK
Chain of UniProt Q7L0Q8 (Q7L0Q8 whole entry, looked up): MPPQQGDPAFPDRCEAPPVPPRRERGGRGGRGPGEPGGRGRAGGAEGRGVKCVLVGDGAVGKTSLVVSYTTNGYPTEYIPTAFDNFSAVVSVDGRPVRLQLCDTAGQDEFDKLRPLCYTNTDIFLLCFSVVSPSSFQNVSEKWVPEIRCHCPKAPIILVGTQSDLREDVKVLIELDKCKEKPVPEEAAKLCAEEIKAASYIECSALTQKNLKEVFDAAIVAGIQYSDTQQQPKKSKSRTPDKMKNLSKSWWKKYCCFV
Chain of UniProt P04844 (P04844 whole entry, looked up): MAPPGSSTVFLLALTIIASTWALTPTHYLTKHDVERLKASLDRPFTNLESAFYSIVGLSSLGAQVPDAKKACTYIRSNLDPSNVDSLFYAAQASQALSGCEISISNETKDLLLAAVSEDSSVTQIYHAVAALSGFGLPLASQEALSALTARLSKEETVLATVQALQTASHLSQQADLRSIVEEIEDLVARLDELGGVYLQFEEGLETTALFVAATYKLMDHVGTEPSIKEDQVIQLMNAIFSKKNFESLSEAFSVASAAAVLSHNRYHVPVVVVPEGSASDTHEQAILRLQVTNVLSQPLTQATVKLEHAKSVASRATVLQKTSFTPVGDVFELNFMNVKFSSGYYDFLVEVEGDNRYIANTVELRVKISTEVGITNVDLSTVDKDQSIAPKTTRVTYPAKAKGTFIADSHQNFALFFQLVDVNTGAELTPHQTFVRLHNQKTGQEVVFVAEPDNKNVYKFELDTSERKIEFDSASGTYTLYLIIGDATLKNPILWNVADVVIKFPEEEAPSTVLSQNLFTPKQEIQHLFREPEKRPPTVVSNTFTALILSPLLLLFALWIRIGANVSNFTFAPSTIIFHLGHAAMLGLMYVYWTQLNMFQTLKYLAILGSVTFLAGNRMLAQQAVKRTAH
Chain of UniProt Q8NC44 (Q8NC44 whole entry, looked up): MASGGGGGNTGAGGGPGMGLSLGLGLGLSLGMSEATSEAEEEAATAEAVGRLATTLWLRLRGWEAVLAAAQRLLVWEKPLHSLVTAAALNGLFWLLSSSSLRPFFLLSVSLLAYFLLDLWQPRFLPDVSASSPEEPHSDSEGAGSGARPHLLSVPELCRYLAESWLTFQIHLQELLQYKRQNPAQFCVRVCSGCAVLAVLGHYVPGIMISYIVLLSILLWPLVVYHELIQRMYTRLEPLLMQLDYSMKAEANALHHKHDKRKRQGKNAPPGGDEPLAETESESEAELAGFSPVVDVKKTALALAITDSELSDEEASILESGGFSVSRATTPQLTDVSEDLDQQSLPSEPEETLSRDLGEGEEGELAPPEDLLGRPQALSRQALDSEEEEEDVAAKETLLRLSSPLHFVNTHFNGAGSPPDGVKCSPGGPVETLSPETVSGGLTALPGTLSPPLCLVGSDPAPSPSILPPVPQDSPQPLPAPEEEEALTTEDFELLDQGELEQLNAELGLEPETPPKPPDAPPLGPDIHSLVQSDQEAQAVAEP
Chain of UniProt Q05823 (Q05823 whole entry, looked up): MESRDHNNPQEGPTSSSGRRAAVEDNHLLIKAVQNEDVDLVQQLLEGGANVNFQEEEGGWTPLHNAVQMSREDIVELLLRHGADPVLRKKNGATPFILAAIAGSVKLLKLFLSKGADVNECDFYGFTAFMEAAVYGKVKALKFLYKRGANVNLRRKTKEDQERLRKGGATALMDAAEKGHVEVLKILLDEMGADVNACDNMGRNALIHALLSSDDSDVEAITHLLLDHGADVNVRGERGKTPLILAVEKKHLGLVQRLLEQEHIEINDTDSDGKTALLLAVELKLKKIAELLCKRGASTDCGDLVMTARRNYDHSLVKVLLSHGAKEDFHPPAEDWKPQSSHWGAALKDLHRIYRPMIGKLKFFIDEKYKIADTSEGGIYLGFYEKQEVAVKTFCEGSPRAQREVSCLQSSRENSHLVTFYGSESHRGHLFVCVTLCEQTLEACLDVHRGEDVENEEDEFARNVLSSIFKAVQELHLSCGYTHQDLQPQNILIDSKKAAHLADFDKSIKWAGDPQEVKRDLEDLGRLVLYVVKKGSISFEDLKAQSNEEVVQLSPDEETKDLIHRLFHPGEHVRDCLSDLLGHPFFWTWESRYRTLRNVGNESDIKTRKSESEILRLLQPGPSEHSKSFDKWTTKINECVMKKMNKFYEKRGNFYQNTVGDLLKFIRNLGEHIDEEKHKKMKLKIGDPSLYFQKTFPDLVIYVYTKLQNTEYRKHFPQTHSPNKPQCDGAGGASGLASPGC
Chain of UniProt Q9H0R6 (Q9H0R6 whole entry, looked up): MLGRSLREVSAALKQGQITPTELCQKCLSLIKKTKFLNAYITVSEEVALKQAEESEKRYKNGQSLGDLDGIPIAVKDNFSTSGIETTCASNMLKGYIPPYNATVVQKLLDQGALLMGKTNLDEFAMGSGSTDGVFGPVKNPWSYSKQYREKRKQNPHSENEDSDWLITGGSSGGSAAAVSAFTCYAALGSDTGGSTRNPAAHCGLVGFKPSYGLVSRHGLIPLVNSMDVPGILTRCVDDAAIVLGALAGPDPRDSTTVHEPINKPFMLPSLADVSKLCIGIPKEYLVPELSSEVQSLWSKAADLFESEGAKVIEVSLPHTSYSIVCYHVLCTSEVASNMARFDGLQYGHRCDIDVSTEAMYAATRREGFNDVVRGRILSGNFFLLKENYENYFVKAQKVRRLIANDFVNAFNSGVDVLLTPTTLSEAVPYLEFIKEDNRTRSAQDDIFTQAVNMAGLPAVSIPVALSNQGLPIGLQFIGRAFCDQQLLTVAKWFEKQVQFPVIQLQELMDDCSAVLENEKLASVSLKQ
Chain of UniProt P47736 (P47736 whole entry, looked up): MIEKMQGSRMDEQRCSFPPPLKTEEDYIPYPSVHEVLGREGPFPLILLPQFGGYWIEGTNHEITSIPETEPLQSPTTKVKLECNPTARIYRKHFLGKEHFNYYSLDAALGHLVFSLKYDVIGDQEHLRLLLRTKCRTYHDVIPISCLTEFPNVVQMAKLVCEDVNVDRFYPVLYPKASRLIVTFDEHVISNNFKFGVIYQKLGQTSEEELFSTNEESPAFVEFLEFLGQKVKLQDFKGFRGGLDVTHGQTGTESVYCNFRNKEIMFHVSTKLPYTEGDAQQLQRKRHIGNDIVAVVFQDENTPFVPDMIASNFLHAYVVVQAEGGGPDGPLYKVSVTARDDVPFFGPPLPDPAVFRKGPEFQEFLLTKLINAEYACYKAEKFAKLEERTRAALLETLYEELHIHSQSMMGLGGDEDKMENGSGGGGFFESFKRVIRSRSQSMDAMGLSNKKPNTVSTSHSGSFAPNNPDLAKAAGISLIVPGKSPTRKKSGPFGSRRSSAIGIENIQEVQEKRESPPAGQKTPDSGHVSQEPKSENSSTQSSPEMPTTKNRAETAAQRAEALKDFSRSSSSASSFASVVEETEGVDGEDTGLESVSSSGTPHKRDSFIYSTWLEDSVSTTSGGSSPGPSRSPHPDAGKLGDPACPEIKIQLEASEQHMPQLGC
Chain of UniProt O00767 (O00767 whole entry, looked up): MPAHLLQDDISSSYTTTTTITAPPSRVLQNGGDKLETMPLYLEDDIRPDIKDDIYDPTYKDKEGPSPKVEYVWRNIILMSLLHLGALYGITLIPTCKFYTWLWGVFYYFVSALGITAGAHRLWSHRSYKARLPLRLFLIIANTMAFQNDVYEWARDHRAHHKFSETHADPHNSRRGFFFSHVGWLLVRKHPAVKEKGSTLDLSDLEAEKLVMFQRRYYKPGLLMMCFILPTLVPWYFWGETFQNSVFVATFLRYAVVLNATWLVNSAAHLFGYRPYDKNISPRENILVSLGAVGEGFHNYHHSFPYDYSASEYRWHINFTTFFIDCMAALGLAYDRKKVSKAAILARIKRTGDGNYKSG

| Target | log2 fold change (alvocidib) | log2 fold change (Tubastatin A) | log2 fold change [1] | log2 fold change (defactinib) | log2 fold change [2] | log2 fold change (encorafenib) | log2 fold change [3] | log2 fold change (alisertib) | log2 fold change [4] | log2 fold change (gefitinib) | log2 fold change (lapatinib) | log2 fold change (pictilisib) | log2 fold change (crizotinib) | log2 fold change [5] | log2 fold change (duvelisib) | log2 fold change (gandotinib) | log2 fold change (tozasertib) | log2 fold change (doramapimod) | log2 fold change (bafetinib) | log2 fold change [6] |
| --- | --- | --- | --- | --- | --- | --- | --- | --- | --- | --- | --- | --- | --- | --- | --- | --- | --- | --- | --- | --- |
| SCD (UniProt O00767) | -0.138 | -0.015 | -0.014 | -0.02 | -0.091 | -0.097 | 0.076 | 0.006 | 0.004 | 0.011 | 0.059 | 0 | -0.08 | -0.443 (active) | 0.067 | 0.155 | 0.065 | 0.077 | -0.053 | 0.273 |
| SATB2 (UniProt Q9UPW6) | 0.047 | -0.096 | -0.019 | -0.022 | -0.031 | 0.053 | -0.022 | 0.024 | -0.008 | 0.01 | -0.009 |  | 0.009 | 0.042 | 0.03 | -0.039 | -0.008 | 0.002 |  | -0.008 |
| RNF2 (UniProt Q99496) | 0.359 | -0.008 | 0.067 | 0.034 | 0.018 | 0.054 | -0.076 | -0.125 |  | -0.038 |  |  | 0.087 | 0.484 (active) | 0.031 | -0.299 | 0.021 | -0.032 |  | -0.442 (active) |
| RPN2 (UniProt P04844) | -0.024 | 0.001 | -0.024 | -0.006 | -0.01 | 0.041 | -0.031 | -0.008 | -0.03 | 0.011 | -0.048 | -0.006 | -0.004 | -0.074 | -0.003 | 0.039 | -0.003 | 0 | -0.032 | 0.06 |
| RPS29 (UniProt P62273) | 0.23 | -0.052 | -0.029 | -0.027 | 0.081 | -0.062 | 0.151 | -0.278 | 0.032 | -0.138 | -0.024 | 0.03 | 0.054 | 0.793 (active) | -0.02 | -0.202 | -0.128 | -0.105 | 0.205 | -0.315 |
| RETREG2 (UniProt Q8NC44) | -0.069 | -0.025 | 0 | -0.12 |  | -0.002 | -0.096 | -0.029 | -0.007 | -0.058 | -0.051 | -0.037 | -0.074 | -0.052 |  | -0.052 | 0.025 | -0.005 | -0.141 | 0.122 |
| RHOU (UniProt Q7L0Q8) | 0.007 | 0.005 | -0.036 | -0.073 | -0.17 | -0.088 | 0.164 | -0.014 | 0.024 | -0.017 | -0.05 |  | -0.002 | -0.323 (active) | 0.024 | -0.031 | 0.113 | 0.038 |  | 0.056 |
| RNF40 (UniProt O75150) | -0.003 | -0.102 | 0.023 | 0.022 | -0.006 | 0.015 | 0.079 | -0.002 | 0 | 0.013 | -0.019 | -0.005 | -0.01 | -0.011 | -0.001 | -0.048 | -0.002 | 0.002 | 0.01 | 0.03 |
| RAB27A (UniProt P51159) | 0.087 | -0.083 | 0.047 | -0.001 | -0.131 | 0.027 | 0.016 | -0.004 | 0.041 | 0.068 | 0.013 | -0.008 | 0.026 | 0.563 (active) | -0.009 | -0.081 | 0.024 | -0.034 | 0.038 | -0.054 |
| QRSL1 (UniProt Q9H0R6) | -0.028 | -0.021 | -0.012 | -0.068 | -0.051 | -0.015 | -0.005 | 0.014 | 0.014 | -0.045 | 0.038 | 0.044 | 0.031 | 0.105 | 0.044 | -0.04 | 0.044 | 0.003 | -0.227 | -0.022 |
| RAP1GAP isoform 4 (UniProt P47736) | 0.01 | -0.138 | 0.06 | 0.012 | -0.027 | 0.022 | 0.01 | 0.024 | 0.008 | 0.026 | -0.019 | -0.018 | -0.044 | 0.044 | -0.032 | -0.044 | -0.009 | -0.001 | -0.069 | 0.007 |
| RNASEL (UniProt Q05823) | 0.054 | -0.094 | -0.034 | -0.02 | 0.012 | 0.029 | 0.144 | -0.074 | -0.035 | 0.061 | -0.034 | -0.076 | -0.04 | -0.011 | 0.007 | -0.068 | -0.014 | -0.007 | -0.018 | -0.013 |
